The source of these data is PubChem BioAssay.

Test [1] in a line: resazurin metabolic signal in HepG2 cells – cell-based, resazurin fluorescence, 24 h, PK04 Diversity Set, profiling panel (AID 1172). The settings on record: HepG2 viability, higher = more signal. (Alamar Blue is a resazurin reagent that responds to reducing activity.)
Test [2] in a line: budding yeast growth changes without added modifier – OD600, strain BY4716, 24 h, basal condition, primary screen (AID 1173). The conditions noted are these: S. cerevisiae BY4716 growth, OD600, 24 h; higher = more signal, called active from +8 up or from −8 down.
Test [3] can be described thus: viability profiling in MM1S myeloma cells – cell-based, resazurin fluorescence, basal, 24 h, PK04 Diversity Set, profiling panel (AID 1174).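 Also: MM1S multiple myeloma cell line.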 The settings on record: higher = more signal, called active from +8 up or from −8 down.
Test [4] concerns the target Dihydroorotate dehydrogenase (quinone), mitochondrial (Plasmodium falciparum (isolate 3D7)) (UniProt Q08210). The test is described as follows: inhibition of P. falciparum DHODH – biochemical, C-terminal His tag, absorbance 600 nm, primary screen (AID 1175).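 Also: recombinant parasite enzyme with a five histidine tag at its C terminus.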 The conditions noted are these: PfDHODH enzyme, DCIP absorbance 600 nm; higher = more signal, called active from +8 up or from −8 down.

Test [5] is described as follows: inhibition of PAO1 biofilm formation – strain PAO1, LB-PBS medium, absorbance 600 nm, primary screen (AID 1176). The conditions noted are these: P. aeruginosa PAO1 growth/biofilm, A600, 12 h; higher = more signal.
Test [6] is described as follows: growth modulation of vineyard yeast isolate – strain RM11-1a, OD600, basal, 24 h, primary screen (AID 1177).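 Also: cultures grown under basal conditions with no added stressor.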 The conditions noted are these: S. cerevisiae RM11-1a growth, OD600, 24 h; higher = more signal, called active from +8 up or from −8 down.
The nature of test [7]: growth of efflux-deficient E. coli DRC39 – strain DRC39, OD650, 24 h, E. coli filamentation inducers, primary screen (AID 1178).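 Also: growth measured as culture turbidity by optical density at 650 nm.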 The settings on record: E. coli DRC39 acrAB, higher = more signal, called active from +8 up or from −8 down.
Test [8] in a line: growth of efflux-deficient E. coli DRC39 – strain DRC39, OD650, 48 h, E. coli filamentation inducers, primary screen (AID 1179).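 Also: screen aims at cell division blockers that make cells filament.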 The settings on record: E. coli DRC39 delta-acrAB growth, higher = more signal, called active from +8 up or from −8 down.
Test [9] in a line: viability profiling in RPMI8226 myeloma cells – cell-based, resazurin fluorescence, basal, 24 h, PK04 Diversity Set, profiling panel (AID 1180).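 Also: RPMI8826 multiple myeloma cell line at 5000 cells per well.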 The settings on record: higher = more signal.
Test [10] addresses E3 ubiquitin-protein ligase XIAP (Homo sapiens) (UniProt P98170). The test is described as follows: small molecules binding XIAP protein – biophysical, small-molecule microarray, fluorescence 635 nm, primary screen (AID 1181).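 Also: score merges 667 nm emission and signal to noise over triplicate slides.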 The conditions noted are these: higher = more signal.
The subject of test [11] is XIP peptide (Xip251-270) binding. As to the kind of experiment: XIP fragment 251-270 binding compounds – biochemical, small-molecule microarray, fluorescence 635/667 nm, 0.1 µg/mL protein, primary screen (AID 1182). The settings on record: fluorescent protein binding, 635 nm, higher = more signal, called active from +8 up or from −8 down.
The next test deals with XIP peptide (Xip251-270). As to the kind of experiment: compounds binding XIP fragment 251-270 – biochemical, small-molecule microarray, fluorescence 635/667 nm, 0.5 µg/mL protein, primary screen (AID 1183). The settings on record: fluorescence 635 nm, higher = more signal.
Test [12] can be described thus: blood-stage malaria parasite viability loss – strain 3D7, DAPI fluorescence, 100 nL, primary screen (AID 1184).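 Also: parasites grown inside human red blood cells in medium with human serum.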 The settings on record: P. falciparum 3D7 growth, 3 d, higher = more signal.
Test [13] deals with Homeobox protein Hox-A13 (Mus musculus) (UniProt Q62424). The test is described as follows: disruptors of Hoxa13 oligonucleotide interaction – biochemical, fluorescence polarization, labeled oligonucleotide, primary screen (AID 1185). The conditions noted are these: Hoxa13:DNA binding, 15 min, higher = more signal, called active from +8 up or from −8 down.
Test [14] in a line: blockers of DNA damage checkpoint Chk1 activation – imaging, HeLa, hydroxyurea, phospho-Chk1 antibody, percent positive cells, primary screen (AID 1186). The settings on record: hydroxyurea-induced phospho-Chk1 immunofluorescence imaging, higher = more signal.
Test [15] is described as follows: blockers of DNA damage checkpoint Chk1 activation – imaging, HeLa, hydroxyurea, phospho-Chk1 nuclear intensity, primary screen (AID 1187). The settings on record: hydroxyurea-induced phospho-Chk1 immunofluorescence imaging, higher = more signal.

The source made the active and inactive calls. Unless noted, no rule for the calls is given here.

Sequence of Homeobox protein Hox-A13 (Mus musculus) (Q62424 whole entry, looked up): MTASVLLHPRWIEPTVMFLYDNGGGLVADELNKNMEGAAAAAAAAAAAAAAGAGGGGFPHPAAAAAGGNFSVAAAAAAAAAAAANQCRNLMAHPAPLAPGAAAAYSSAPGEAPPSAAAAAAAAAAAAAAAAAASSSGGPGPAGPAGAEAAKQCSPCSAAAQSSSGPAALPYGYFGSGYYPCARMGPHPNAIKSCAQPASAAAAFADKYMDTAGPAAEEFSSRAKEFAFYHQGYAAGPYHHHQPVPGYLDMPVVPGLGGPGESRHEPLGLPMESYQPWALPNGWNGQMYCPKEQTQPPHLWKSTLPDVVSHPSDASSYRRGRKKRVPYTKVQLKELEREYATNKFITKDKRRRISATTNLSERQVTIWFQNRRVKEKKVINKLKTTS
Sequence of Dihydroorotate dehydrogenase (quinone), mitochondrial (Plasmodium falciparum (isolate 3D7)) (Q08210 whole entry, looked up): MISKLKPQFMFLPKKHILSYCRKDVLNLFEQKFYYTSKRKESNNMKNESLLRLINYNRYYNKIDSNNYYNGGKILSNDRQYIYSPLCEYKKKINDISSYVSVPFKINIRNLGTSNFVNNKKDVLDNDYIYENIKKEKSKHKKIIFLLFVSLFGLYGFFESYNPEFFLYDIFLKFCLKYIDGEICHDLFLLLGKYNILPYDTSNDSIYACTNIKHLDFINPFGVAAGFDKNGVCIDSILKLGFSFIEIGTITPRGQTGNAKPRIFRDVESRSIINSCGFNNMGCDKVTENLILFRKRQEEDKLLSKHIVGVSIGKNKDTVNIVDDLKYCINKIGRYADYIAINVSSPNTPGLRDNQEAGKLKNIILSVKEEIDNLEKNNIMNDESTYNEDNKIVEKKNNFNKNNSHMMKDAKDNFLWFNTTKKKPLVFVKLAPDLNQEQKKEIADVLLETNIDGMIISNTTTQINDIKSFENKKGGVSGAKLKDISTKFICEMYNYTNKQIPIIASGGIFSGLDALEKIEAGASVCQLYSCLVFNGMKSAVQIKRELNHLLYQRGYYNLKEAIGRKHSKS
Sequence of E3 ubiquitin-protein ligase XIAP (Homo sapiens) (P98170 whole entry, looked up, the tested form may be a part): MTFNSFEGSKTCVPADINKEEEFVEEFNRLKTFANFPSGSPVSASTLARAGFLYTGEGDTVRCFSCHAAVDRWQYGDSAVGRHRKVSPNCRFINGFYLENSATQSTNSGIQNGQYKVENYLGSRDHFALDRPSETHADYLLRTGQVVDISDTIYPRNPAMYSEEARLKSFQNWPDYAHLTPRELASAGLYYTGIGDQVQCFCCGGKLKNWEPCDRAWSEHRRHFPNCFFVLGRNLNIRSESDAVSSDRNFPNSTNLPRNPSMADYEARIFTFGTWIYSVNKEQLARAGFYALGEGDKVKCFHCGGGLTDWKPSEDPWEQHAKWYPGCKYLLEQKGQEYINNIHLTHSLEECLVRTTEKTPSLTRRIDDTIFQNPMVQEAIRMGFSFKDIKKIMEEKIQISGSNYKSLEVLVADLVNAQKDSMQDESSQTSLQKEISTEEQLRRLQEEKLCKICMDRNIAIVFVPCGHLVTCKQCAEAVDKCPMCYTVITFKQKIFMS

On to `COC(=O)[C@@]1(Cc2ccc(OC)cc2)[C@H]2c3cc(C(=O)N4CCCC4)n(Cc4ccc(Cl)c(C(F)(F)F)c4)c3C[C@H]2CN1C(=O)c1ccccc1`, for which the z-score in test [1] is 0.27; in [2], 0.681 (inactive); in test [3], -0.267 (inactive); in [5], 0.135 (inactive); in test [6], 0.276 (inactive); in [7], -0.88 (inactive). Also, the z-score was 0.404 (inactive) in test [8]; -0.859 in test [9]; -1.37 in test [12]; 0.806 (inactive) in [13]; -0.842 (inactive) in [14]; -0.559 (inactive) in test [15]. Further, the composite z-score in test [4] was -0.902 (inactive); in test [10], -0.064; in [11] it was 0.151 (inactive); with XIP peptide (Xip251-270), 0.45.

With `C=C(C)[C@@H]1CC=C(C(O)C2C=CC3C(=O)N(C)C(=O)C3N2Nc2ccc([N+](=O)[O-])cc2[N+](=O)[O-])CC1` (some centres not stated), the z-score was -0.902 in [1]; 0.522 (inactive) in [2]; -1.28 (inactive) in [3]; 0.599 (inactive) in [5]; 0.442 (inactive) in [6]; -0.358 (inactive) in test [7]. Further, the z-score is -0.339 (inactive) in [8]; -1.1 in test [9]; 0.481 in test [12]; -4.28 (inactive) in test [13]; 0.385 (inactive) in test [14]; 0.279 (inactive) in [15]. Also, the composite z-score in test [4] was -0.109 (inactive); in test [10], 0.158; in [11], -0.0868 (inactive); in the test on XIP peptide (Xip251-270), 0.641.

For the molecule `O=C1C2C=CC(C(O)c3cccs3)N(Nc3ccc([N+](=O)[O-])cc3)C2C(=O)N1c1ccccc1` (configuration not stated), the z-score in test [1] is 0.626; in test [2], 0.348 (inactive); in test [3], -0.125 (inactive); in test [5], 0.89 (inactive); in test [6], -0.0522 (inactive); in [7], -0.958 (inactive). Moreover, the z-score in [8] is -0.0047 (inactive); in [9], -0.182; in test [12], -0.965; in [13] it was -4.16 (inactive); in test [14] it was -0.479 (inactive); in test [15], -0.779 (inactive). The composite z-score in test [4] was -1.63 (inactive); in [10] it was -0.177; in test [11], 0.396 (inactive); in the test with XIP peptide (Xip251-270), -0.0032.

As to `C=CCOC(=O)[C@@H]1[C@H]2C(=O)O[C@H](c3ccccc3)[C@H](c3ccccc3)N2[C@H](c2ccc(OCCOC(=O)[C@H]3C[C@H]4C(=O)N[C@@H](CCCCN(C)C)C(=O)N4[C@H]3c3ccc(O)cc3)cc2)[C@@]12C(=O)Nc1ccc(I)cc12`, the z-score in [1] was -0.148; in test [2], -0.679 (inactive); in test [3], -0.467 (inactive); in test [5] it was 1.34 (inactive); in [6], 1.6 (inactive); in test [7], -0.466 (inactive). For the same molecule, the z-score in test [8] is 0.236 (inactive); in test [9] it was -0.431; in test [12], -1.92; in test [13], 5.3 (inactive); in test [14] it was 0.289 (inactive); in test [15], 0.419 (inactive). Further, the composite z-score in [4] was -2.47 (inactive); in [10] it was -0.224; in test [11], 0.94 (inactive); in the test on XIP peptide (Xip251-270), 0.849.

Turning to `O=C1O[C@@H](c2ccccc2)[C@@H](c2ccccc2)N2[C@@H](c3ccccc3OCCO)[C@]3(C(=O)Nc4ccc(C#CCCO)cc43)[C@@H](C(=O)NC[C@H](O)c3ccccc3)[C@H]12`, the z-score in test [1] was 0.5; in [2] it was 1.29 (inactive); in [3] it was 0.253 (inactive); in test [5], 0.614 (inactive); in test [6], 2.96 (inactive); in test [7] it was 0.797 (inactive). The z-score in test [8] is 0.367 (inactive); in [9], -2.7; in test [12] it was -1.81; in test [13] it was -3.98 (inactive); in [14] it was 0.0469 (inactive); in test [15], 0.144 (inactive). Also, the composite z-score was 0.873 (inactive) in test [4], -0.0669 in test [10], 0.798 (inactive) in test [11] and 0.816 in the test on XIP peptide (Xip251-270).

Take `NC(=O)N1C(=O)C2C(C1=O)C1C=C(CCCO)C2C(C2CC2)N1Cc1sc2ccccc2c1Cl` (configuration not stated): the z-score in test [1] is 0.146; in [2], -6.04 (inactive); in [3], 0.691 (inactive); in [5], -0.0099 (inactive); in test [6] it was 0.269 (inactive); in test [7], 0.718 (inactive). Besides, the z-score in [8] was 0.152 (inactive); in test [9] it was 0.555; in test [12], -0.672; in test [13], -4.04 (inactive); in [14] it was -0.273 (inactive); in test [15], -0.171 (inactive). Moreover, the composite z-score in [4] is -0.744 (inactive); in [10], 0.0374; in [11], 0.632 (inactive); with XIP peptide (Xip251-270), 0.692.

Consider `CC(C)(C)N1CC=CC23O[C@@H]4/C=C\CCCOC(=O)C4[C@H]2C(=O)N(CCCO)[C@@H]3C1=O` (some centres not stated), for which the z-score in test [1] is 0.0873; in [2], 0.111 (inactive); in [3] it was 0.0928 (inactive); in [5] it was -0.236 (inactive); in test [6], -1.06 (inactive); in test [7], 0.0362 (inactive). Besides, the z-score in test [8] is -0.205 (inactive); in [9], -0.0182; in test [12], 0.426; in [13] it was -5.57 (inactive); in test [14], -0.0351 (inactive); in test [15], 0.0939 (inactive). The composite z-score is -2.08 (inactive) in [4], -0.0626 in test [10], -0.12 (inactive) in test [11] and -0.774 in the test on XIP peptide (Xip251-270).
